# High-throughput results deposited in PubChem BioAssay by National Center for Advancing Translational Sciences (NCATS).
# An excerpt weighted towards active compounds, which were near 3.7% of everything screened.
# DRD3 agonist – agonists of human D3 dopamine receptor; 410,000 compounds, 0.58% hits; AID 652048; P35462; D3R DiscoveRx beta-arrestin cells, luminescence, 90 min; max activation, %; in the data active = max activation above about 30%; also: 0% is about no effect
#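 Agonist mode: compounds and dopamine controls were applied to plated cells for 90 min at 37 degrees C after an overnight attachment at 1500 cells/well. Luminescent read-out followed 30 - 60 minutes at room temperature with DiscoveRx detection reagent.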
# PTHR1 ag – PTHR1 (human) receptor agonism; Q03431; HEK293 GP2 PTHR1 cells, GloSensor cAMP luminescence, 1 h; Potency, µM (series often up to 115 µM), for inactives: at the highest dose activation, usual class: activators; 410,000 compounds, 0.075% hits; AID 743266; also: potency is read from the fitted curve at half-maximal effect; nearly all actives have a fitted effect of over 55% in size
#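 HEK-293-derived GP2 cells expressing PTHR1 and a GloSensor cAMP reporter, 3,000/well, plated overnight, given luciferin plus IBMX (each 0.5 mM as added) for 1 h at 37 °C, then compound for 1 h at 37 °C. Luminescence was read after 15 min at room temperature.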
# BRCA1 expr up – increases BRCA1 expression; MCF7-BRCA1-FFLuc reporter, luminescence, 48 h; response scale: scaled: vehicle 0%, 10 µM genistein 100%; Potency, µM (series often up to 46.1 µM), for inactives: at the top dose activation, actives largely listed as activators; 380,000 compounds, 1.1% hits; AID 624202; also: potency is read from the fitted curve at half-maximal effect; nearly all actives have a fitted effect of over 80% in size
#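 Quantitative HTS in MCF7 cells stably reporting BRCA1 expression via firefly luciferase. Compound treatment lasts 48 h at 37 °C in phenol-red free MEM. Activation is expressed relative to genistein at 10 microM and DMSO.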
# DRD3 antagonist – D3 dopamine receptor (human) antagonism; P35462; D3R cells, DiscoveRx beta-arrestin luminescence, antagonist mode; stronger effect = lower value; max response, negative = inhibition, %; 360,000 compounds, 2.5% hits; in the data active = max response below about -50%; inconclusive = no clear call, values can overlap the other calls; also: % is scaled to controls: 0 for no effect and ±100 for the full control effect
#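 Cells plated overnight at 1500 cells/well, then exposed to library compounds with dopamine controls for 90 minutes at 37 degrees C. DiscoveRx reagent added for 30–60 minutes at room temperature; luminescence read, quantitative HTS format.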
# B2AR arrestin – agonists driving beta-arrestin recruitment to human beta2-adrenergic receptor. P07550. AID 492947. 330,000 compounds, 0.02% hits. beta-arrestin recruitment to beta2AR, cell-based reporter. Potency, µM (series often up to 46.1 µM), inactives show top-dose activation, usual class: activators;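 also: potency is read from the fitted curve at half-maximal effect; 0% = DMSO controls and full agonism = EC100 isoproterenol or metaproterenol; nearly all actives have a fitted effect of over 65% in size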
# Target sequence (P07550 whole entry, looked up): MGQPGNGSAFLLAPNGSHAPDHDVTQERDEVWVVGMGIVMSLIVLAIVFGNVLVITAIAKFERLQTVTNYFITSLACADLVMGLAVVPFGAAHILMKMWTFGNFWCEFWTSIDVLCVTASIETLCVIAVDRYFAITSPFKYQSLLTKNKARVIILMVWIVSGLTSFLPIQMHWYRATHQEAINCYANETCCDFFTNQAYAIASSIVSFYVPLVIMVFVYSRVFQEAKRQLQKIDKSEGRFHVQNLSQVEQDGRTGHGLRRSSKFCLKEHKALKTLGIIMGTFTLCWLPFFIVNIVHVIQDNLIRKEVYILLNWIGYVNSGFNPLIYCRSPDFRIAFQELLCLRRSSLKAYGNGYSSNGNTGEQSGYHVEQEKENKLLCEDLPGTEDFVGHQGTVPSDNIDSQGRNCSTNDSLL
# RGS4 inhibitor – human RGS4 inhibition; P49798; Transcreener GDP fluorescence polarization, RGS4-accelerated GTP hydrolysis; Potency, µM (doses to about 114 µM), for inactives: at the top dose activity change, negative = inhibition, most hits filed as inhibitors; 390,000 compounds, 0.039% hits; AID 504845; also: potency is read from the fitted curve at half-maximal effect; % is scaled to controls: 0 for no effect and ±100 for the full control effect; nearly all actives have a fitted effect of over 75% in size
# Target sequence (P49798 whole entry, looked up): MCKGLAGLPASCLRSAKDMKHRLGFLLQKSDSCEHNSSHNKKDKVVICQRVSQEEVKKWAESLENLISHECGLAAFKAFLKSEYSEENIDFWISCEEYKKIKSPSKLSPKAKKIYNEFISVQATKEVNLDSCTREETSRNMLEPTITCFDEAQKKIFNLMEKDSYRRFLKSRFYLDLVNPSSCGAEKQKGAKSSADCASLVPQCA
#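 MLSMR compounds (23 nl, pin-transferred) preincubated 10 min at room temperature with a 500nM (2x) first reagent, then RGS4 at 900nM (2x) plus Transcreener GDP mix added; fluorescence polarization (620/688 nm) read before and after 90 min at 30 °C.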
# * hit, by the source's call; i = inactive; ? = inconclusive; . = no result given; [ ] = dose if it differs, or a comment. Unless noted, calls follow the shape of the dose curve; as a rule, active = well fitted curve in the direction sought with a large enough effect; inconclusive = small, poorly fitted or top-dose-only effect, or another doubt; inactive = no such curve, though single readings can be large; an effect the other way counts as inactive or inconclusive.
SMILES,DRD3 agonist,PTHR1 ag,BRCA1 expr up,DRD3 antagonist,B2AR arrestin,RGS4 inhibitor
COC(=O)C1CN(C(=O)COc2ccc(C)cc2)c2ccccc2O1 (stereo not given),0,i,-8%,-7,0%,12%
O=C(Cn1nc(-c2ccccc2)ccc1=O)NCCN1CCN(Cc2ccccc2)CC1,-14,-16%[57.5 µM],5%,-10,0%,-22%
O=C1CC2C(CCC23OCCO3)c2ccc3ccccc3c21 (stereo not given),-2,-14%,10µM*,-13,.,13%
Cc1cccc(NC(=O)c2ccc3c(c2)OCCO3)c1,-1,-23%,?,-4,0%,6%
COc1ccc(C(=O)NCCN2CCC(n3c(=O)[nH]c4ccccc43)CC2)cc1F,-11,-80%,31%,-91*,.,.
COc1ccc(-n2nc(C(=O)NCC(=O)N3CCN(c4ccccc4F)CC3)c3ccccc3c2=O)cc1OC,4,-5%,8.9µM*,21,-1%,-7%
COc1cc2c(C=O)c3c4c(cc(OC)c(OC)c4c2cc1OC)CCN3C,.,.,.,.,.,-66%[56.9 µM]
CNC(=O)c1sc2nc(-c3ccc(OC)cc3)cn2c1C,4,-25%,?,6,0%,-15%
CCOc1c2ccc(C(=O)N[C@H](C)C3CCCCC3)cc2nn1CC,-9,5%,0%,-82*,-1%,-14%
CCOC(=O)c1cnc(-c2ccccc2)nc1N,1,-13%[57.5 µM],4µM*,12,0%,-15%
Cc1ccc(S(=O)(=O)/N=C2\C(=O)c3ccccc3C([O-])=C2n2cc[n+](CCC(C)C)c2)cc1,12,-4%[57.5 µM],-88%,-76*,1%,-1%
O=C(CSc1nc2ccccc2nc1Cc1ccc(Cl)cc1)N1CCN(c2ccccc2F)CC1,37*,-24%,.,.,.,-15%
Clc1ccc(NN(Cc2ccncc2)c2ccc(Cl)cc2)cc1,-2,-14%,-24%,31,.,.
COc1ccc(/C(C)=N/N2CCCCC2)c(O)c1,-1,-6%,0%,8,0%,13%
Cn1c(COc2ccccc2)nc2ccccc21,-12,-49%,10µM*,-3,-1%,-3%
O=C(Nc1nccs1)c1cc2cc(Cl)ccc2oc1=O,1,0%,3%,-15,-2%,2%
C[C@H](CO)N1C[C@H](C)[C@@H](CN(C)Cc2ccc(C(=O)O)cc2)Oc2c(cccc2N(C)C)C1=O,14,-3%,0%,8,0%,-2%
CCC(C)NCCCOc1c(C)cc(C)cc1Br (stereo not given),-4,13%,-54%,-54*,0%,22%
Cc1cc(C)c2c(=O)n(-c3ccccc3)[nH]c2n1,3,5%[57.5 µM],12%,13,0%,-29%
CN1CCN(Cc2c(C#N)c3ccccc3n2C)CC1,-5,-1%[57.5 µM],-1%,-6,0%,-12%
CC(NCc1ccc(S(N)(=O)=O)cc1)C(=O)N1CCc2ccccc21 (stereo not given),-3,3%,2%,2,3%,8%
Nc1ccc(Oc2ccc3nc(-c4ccccc4)c(-c4ccccc4)nc3c2)cc1,-4,-20%,-1%,-15,0%,-15%
CCc1nc2ccc(C(=O)NCC3CCCCC3)cn2c1N(CCC(C)C)CCN(C)C,-14,-18%,-65%,5,.,.
COc1ccc(OC)c(C2C(C(=O)c3sc(C)nc3C)=C(O)C(=O)N2CCN2CCOCC2)c1 (stereo not given),-9,3%,-13%,-56*,-1%,-2%
Cc1nc2ccccc2c2oc(C(=O)NCCCN3CCCC(C)C3)cc12 (stereo not given),-17,?,21%,-77*,0%,-3%
SMILES,DRD3 agonist,PTHR1 ag,BRCA1 expr up,DRD3 antagonist,B2AR arrestin,RGS4 inhibitor
O=C(CN1CSCC1=O)N1CCN(S(=O)(=O)c2cccc(F)c2)CC1,-2,-49%,11%,-13,0%,12%
Cc1ccc(OCCCCCN2CCOCC2)c(Cl)c1,-21,-19%,94%,?,.,0%
O=C(Nc1ccccc1Oc1ccccc1)[C@@H]1O[C@H](CO)[C@H](O)[C@H](O)[C@H]1O,-33,-21%,34%,-162*,.,.
COC(=O)c1ccc(Cn2c(C)c(C(=O)NCc3cccc(C(F)(F)F)c3)sc2=O)o1,3,-94%,6%,2,.,.
COc1ccc(-c2cnn3c4c(c(C)nc23)CCN4C(C)C)cc1OC,41*,-14%[57.5 µM],56%,33,0%,-45%
C1=C(CCNc2nnnn2-c2ccccc2)CCCC1,-8,-21%,-36%,-61*,0%,?
O=C(NCCN1CCC(n2c(=O)[nH]c3ccccc32)CC1)c1ccc(C(F)(F)F)cc1C(F)(F)F,-15,-40%,-20%,-92*,.,.
Cc1cccc(C(=O)OCC(=O)c2ccc3c(c2)OCCO3)c1O,3,-44%,6.3µM*,36,0%,-11%
O=C1NC(=Nc2ccccc2)S/C1=C\c1cccn1-c1ccccc1,-5,-37%[57.5 µM],8%,-70*,-1%,-3%
O=C(O)CCCCCNC(=O)CCn1nnc2ccccc2c1=O,1,-12%[57.5 µM],-28%,-52*,-1%,21%
Cc1cc(C)c(O)c(-c2cc(C(=O)Nc3c(C)n(C)n(-c4ccccc4)c3=O)[nH]n2)c1,2,-16%,6%,-5,-1%,-11%[56.9 µM]
Cc1[nH]c2ccccc2c1NC(=O)CN1CCN(c2cccc(C(F)(F)F)c2)CC1,-6,-40%[57.5 µM],-56%,?,.,-5%
O=C(c1ccco1)[C@@H]1[C@@H]2C(=O)N(c3ccc(F)cc3)C(=O)[C@@H]2C2c3ccccc3C=CN21 (stereo not given in full),.,.,.,.,0%,.
Cc1ccc(NC(=O)Nc2ccc3c(c2)CCC3)cc1,-3,-5%,4µM*,-9,0%,-1%
CCN(CC)c1ccc(C(=O)Nc2ccccc2)cc1[N+](=O)[O-],-6,-50%,10µM*,6,0%,-12%
O=C(COc1cc(F)ccc1[N+](=O)[O-])Nc1cc(S(=O)(=O)N2CCCC2)ccc1Cl,15,-12%,-39%,16,0%,-7%
O=C(CCCOc1ccc(Cl)cc1)N1CCCCC1,-23,i,13µM*,-20,-1%,0%
COC(=O)/C=C1\S/C(=N/NC(=O)c2ccccc2)NC1=O,-2,-26%,6%,-65*,0%,-25%
COc1ccc(C(CC(=O)Nc2nccs2)n2cccc2)cc1 (stereo not given),-11,-1%[57.5 µM],6.3µM*,?,0%,10%
